Many of the other results were omitted from the sample, so hits are more common in it than they were.
Pf Dd2 growth: Plasmodium falciparum Dd2 growth inhibition | P. falciparum Dd2 growth, SYBR Green, 72 h | hit rate 4.3% among 120,000 | Potency, µM (top dose mostly 28.9 µM), for the others: at the top dose activity, negative = inhibition, actives largely listed as inhibitors; active = well fitted inhibition curve with a large enough effect;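 also: plate controls were DMSO vehicle for no effect and reference drug for full effect; nearly all actives have a fitted effect of over 65% in size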
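Infected erythrocytes (Dd2, 0.3% parasitemia, 2.5% hematocrit final) are added to compound in RPMI-1640/Albumax II medium, grown 72 h at 37C in low oxygen, then lysed with saponin/Triton-X containing SYBR Green and read by fluorescence.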
* = called active by the depositor; [ ] = remark or other dose. Potency is read from the fitted curve at half-maximal effect.

Results for O=c1ccc(-c2cc(-c3cccc(C(F)(F)F)c3)cn3cncc23)c[nH]1 ?
Pf Dd2 growth: inactive

What do the screens show for `COc1ccc2nc(C[C@@H]3C[C@@H](C(C)C)[C@H](CNC(=O)CCCC(=O)O)C=C3C)[nH]c2c1`?
Pf Dd2 growth: -12%

How did COc1ccc(C2=CC(c3ccc(N(C)C)cc3)n3nnnc3N2)cc1 (configuration not stated) do in these assays?
Pf Dd2 growth: 83%

What do the screens show for `COc1ccc(-c2noc(Nc3ccc4c(c3)OCCO4)n2)cc1`?
Pf Dd2 growth: -21%

How did CN(Cc1nc2ccsc2c(=O)[nH]1)C(=O)CCC1NC(=O)NC1=O (configuration not stated) do in these assays?
Pf Dd2 growth: 26%

How did Cc1ccc(NC(=O)Cn2c(=O)ccc3cc(S(=O)(=O)N4CCCC4)ccc32)cc1C do in these assays?
Pf Dd2 growth: 34%

How did Cc1ccc(C)c(C(=O)NC2CCN(C(=O)c3cc4c(=O)[nH]c(C)cn4n3)CC2)c1 do in these assays?
Pf Dd2 growth: -3%

Results for O=C(NC1CC1)c1ccccc1OC1CN(C2CCC2)C1 ?
Pf Dd2 growth: 2.8µM*

What do the screens show for `COCCNC(=O)C(=O)NCC(c1cccnc1)N1CCN(c2ccccc2OC)CC1` (configuration not stated)?
Pf Dd2 growth: -13%

Results for CCOC(=O)c1cc(-c2ccccc2)n(CCC(=O)Nc2ccc(Cl)c(C(F)(F)F)c2)c1C ?
Pf Dd2 growth: 2.8µM*

Results for CCCS(=O)(=O)N1CC(c2nc(CCOc3cccc(C)c3)no2)C1 ?
Pf Dd2 growth: -17%

What do the screens show for `CC(C)CC(NC(=O)c1cc(S(N)(=O)=O)ccc1F)c1cccnc1` (configuration not stated)?
Pf Dd2 growth: -17%

What do the screens show for `CCN(CC)[C@H]1[C@@H]2OC[C@@H](O2)[C@@H](NCC2CCCCC2)[C@@H]1O`?
Pf Dd2 growth: 10µM*

Results for COc1ccc(/C=C/C(=O)Nc2ccc(Cl)c(Cl)c2)cc1 ?
Pf Dd2 growth: 6%

How did CC(=O)N1CC2(CCCN(CC3CCCCC3)C2)Cc2ccccc21 (configuration not stated) do in these assays?
Pf Dd2 growth: 10µM*

How did Clc1ccc2nc(-c3ccc(Br)o3)c(Nc3ccc4c(c3)OCCO4)n2c1 do in these assays?
Pf Dd2 growth: inactive

Results for Cc1ccc(C)c(NC(=O)c2cnn(-c3ccc(F)cc3F)c2C2CCNCC2)c1 ?
Pf Dd2 growth: 39%

How did COc1ccc(C(=O)NCCn2cccc2-c2nc(-c3ccccc3)no2)cc1F do in these assays?
Pf Dd2 growth: 5µM*

What do the screens show for `O=C(NC1CC1)c1ccccc1OC1CN(Cc2cccc(F)c2)C1`?
Pf Dd2 growth: -14%

How did CCc1ccc(OCCSc2nc(-c3cccc(C)c3)nc3cc(=O)[nH]n23)cc1 do in these assays?
Pf Dd2 growth: inactive

How did CN1C(=O)Cc2cc(S(=O)(=O)CCC(=O)N3CCN(c4cccc(Cl)c4)CC3)ccc21 do in these assays?
Pf Dd2 growth: -8%

How did COc1ccc(Nc2c3c(nc4ccc(NC(=O)/C=C/c5cc(OC)c(OC)c(OC)c5)cc24)CCCC3)cc1OC do in these assays?
Pf Dd2 growth: 2.5µM*

How did Cc1ccc(C(=O)NC2CCN(c3cc(-c4ccc(F)cc4)[nH]n3)CC2)cc1 do in these assays?
Pf Dd2 growth: -17%

Results for O=C(CN1C[C@@H](C(=O)O)[C@H](c2ccccc2)C1)NCc1ccc(C(=O)O)o1 ?
Pf Dd2 growth: -4%

Results for Cc1ccc(OCC(=O)c2ccc3c(c2)N(CCCC(=O)N2CCOCC2)C(=O)CO3)cc1C ?
Pf Dd2 growth: inactive

How did Cc1cc(C(=O)N(CCC(=O)NCc2ccccc2)CCC(C)C)c(C)o1 do in these assays?
Pf Dd2 growth: -15%

How did CCS(=O)(=O)N1CCC2(CC1)CC(C(=O)N1CCOCC1)N(C)C2 (configuration not stated) do in these assays?
Pf Dd2 growth: 24%

What do the screens show for `Cc1cc(C(=O)N[C@H](C)c2onc(-c3ccc(F)cc3)c2C(=O)O)no1`?
Pf Dd2 growth: 15%[44.1 µM]

Results for CCN(CC)C(=O)[C@@H]1CCC[C@@H](NC(=O)c2ccc(OC)cc2)CN(C)C(=O)C1 ?
Pf Dd2 growth: 8%[44.1 µM]

What do the screens show for `Cc1cc(C(=O)N[C@@H]2C[C@H](Cn3cc(CN(C)C)nn3)[C@@H](O)[C@H]2O)no1`?
Pf Dd2 growth: -10%[44.1 µM]

What do the screens show for `COc1ccc(C2Cn3nnc(-c4nc(-c5ccccc5Cl)no4)c3CO2)cc1` (configuration not stated)?
Pf Dd2 growth: inactive

How did CC(C)CN[C@H]1[C@H](O)[C@H](O)C[C@@H]1c1ccncc1 do in these assays?
Pf Dd2 growth: -11%[44.1 µM]

Results for Cc1nc2c(c(=O)[nH]1)CCN(C(=O)c1ccccc1C(F)(F)F)C2 ?
Pf Dd2 growth: 1%

How did Cc1noc(-c2cn(C3CCN(C(=O)c4cccc(Br)c4)CC3)nn2)n1 do in these assays?
Pf Dd2 growth: -23%

How did CCc1ccc(NC(=O)C2CCCN(S(=O)(=O)c3cccc4nsnc34)C2)cc1 (configuration not stated) do in these assays?
Pf Dd2 growth: -11%

How did COc1cc(CNCC2CCOCC2)ccc1OCC(O)CN(C)C1CCCCC1 (configuration not stated) do in these assays?
Pf Dd2 growth: 13µM*

How did CCCNC(=O)C1c2ccccc2C(=O)N(C2CCCCC2)C12CCCCC2 (configuration not stated) do in these assays?
Pf Dd2 growth: inactive

How did COc1ccc(OC2CCN(C3CCCC3)CC2)c(C(=O)NCCCN2CCCC2=O)c1 do in these assays?
Pf Dd2 growth: -15%

What do the screens show for `CC(O)CN1CC2(CCC1=O)CCN(CCCn1ccnc1)CC2` (configuration not stated)?
Pf Dd2 growth: 0%

Results for COCC(=O)NC1CCC12CCN(C(=O)Cc1ccccc1)CC2 (configuration not stated) ?
Pf Dd2 growth: -12%

What do the screens show for `COc1ccc(OC)c(S(=O)(=O)N2CCC(n3cnnc3C)CC2)c1`?
Pf Dd2 growth: -23%

What do the screens show for `CNC(=O)[C@@H]1CN(C(=O)c2ccccc2C(F)(F)F)C[C@H]1c1n[nH]c(C)n1`?
Pf Dd2 growth: 16%

What do the screens show for `COc1cccc(N2C(=O)NC(=NC3CCCC3)C23CCCN(CC2CCCCC2)C3)c1` (configuration not stated)?
Pf Dd2 growth: 10µM*

How did O=[S+]1([O-])CCN(Cc2ccc(-c3cnc4c(OCc5ccccc5)nccn34)cc2)CC1 do in these assays?
Pf Dd2 growth: -7%

What do the screens show for `CC1CCN(S(=O)(=O)c2cc(C(=O)NCc3ccccc3)n(C)c2)CC1`?
Pf Dd2 growth: 8%

Results for COc1ccc(CC(=O)Nc2sc3c(c2C(=O)Nc2ccc(C)cc2)CCCCC3)cc1 ?
Pf Dd2 growth: -23%

What do the screens show for `O=C(c1ccc(F)cc1)N1C[C@H]2OC(=O)N(CCCN3CCOCC3)[C@H]2C1`?
Pf Dd2 growth: -20%

What do the screens show for `COc1ccc(C(=O)N[C@@H]2CN(C(=O)Nc3cccc(C#N)c3)CCC[C@H]2O)cc1`?
Pf Dd2 growth: inactive

Results for Cc1ccc2c(c1)c(=O)c(C(=O)c1ccncc1)cn2CC(=O)Nc1ccccc1Cl ?
Pf Dd2 growth: inactive

What do the screens show for `O=C(COc1ccc(-c2nnc3n2CCCC3)cc1)N1CCN(c2ccc(F)cc2)CC1`?
Pf Dd2 growth: 3.2µM*

What do the screens show for `O=C(C[C@@H]1O[C@H](CNC(=O)Nc2cccc(F)c2)[C@@H](O)[C@H]1O)NCc1cccnc1`?
Pf Dd2 growth: -18%[44.1 µM]

What do the screens show for `Cc1ccc(C(=O)Nc2ccc(F)cc2)cc1S(=O)(=O)N1CCOCC1`?
Pf Dd2 growth: inactive

Results for O=C(Cn1c(-c2cccs2)cc2cc(F)ccc21)NCCCN1CCN(c2ccccc2F)CC1 ?
Pf Dd2 growth: 8.9µM*

What do the screens show for `CC(=O)N1CCC(Oc2ccc(Cl)cc2C(=O)N(C)Cc2nccn2C)CC1`?
Pf Dd2 growth: -6%

High-throughput results from PubChem.
